Only some compounds are listed: those with a hit (about 4.5% of all), similar ones and a draw of the others.
BJeLR viability: kills HRASV12-expressing BJeLR cells | 300,000 compounds, 0.17% hits | BJeLR (HRASV12) viability, CellTiter-Glo ATP luminescence, 48 h | inhibition, % (concentration not given with the values); in the data active = inhibition above about 50%
PrP 5UTR inh: suppresses PrP 5' UTR mRNA reporter expression | cell-based PrP 5' UTR mRNA reporter, plate reader | inhibition, % (test concentration not listed) | 340,000 compounds, 0.35% hits | AID 488862; in the data active = inhibition above about 52%; note: 0 = median of the neutral control wells
PrPC TRFRET: reduces human prion protein on the cell surface; P04156; cell surface PrPC, TR-FRET read-out; inhibition, % at 13.8 µM; 370,000 compounds, 0.43% hits; AID 720596; in the data active = inhibition above about 24%; note: 0% = median of the test wells and 100% = reference compound wells
FBA Mtb inh: inhibitors of M. tuberculosis fructose-bisphosphate aldolase | 360,000 compounds, 2.3% hits | inhibition, % at 1 µM | purified M. tuberculosis FBA, fluorescence read-out | P9WQA3; in the data active = inhibition above about 27%;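 note: 0% = vehicle and 100% = reference inhibitor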
Target sequence (P9WQA3 whole entry, looked up): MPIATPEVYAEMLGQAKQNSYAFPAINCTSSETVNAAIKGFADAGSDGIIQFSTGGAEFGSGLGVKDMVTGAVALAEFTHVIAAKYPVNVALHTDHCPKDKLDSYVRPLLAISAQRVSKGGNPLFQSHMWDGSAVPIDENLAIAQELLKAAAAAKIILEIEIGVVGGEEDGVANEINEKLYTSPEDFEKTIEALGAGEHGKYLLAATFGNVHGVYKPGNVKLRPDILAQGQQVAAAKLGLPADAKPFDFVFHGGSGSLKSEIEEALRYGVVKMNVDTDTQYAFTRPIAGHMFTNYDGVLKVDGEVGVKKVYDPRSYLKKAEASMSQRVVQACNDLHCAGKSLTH
GDH-TPI inh: GDH-TPI coupled enzyme inhibition counter-screen | 360,000 compounds, 1.2% hits | AID 588335 | GDH-TPI coupled enzyme counterscreen, NADH absorbance | inhibition, % at 4.8 µM; in the data active = inhibition above about 30%;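 note: 0% = DMSO wells and 100% = wells lacking the enzyme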
PfHsp40 rescue: compounds rescuing yeast from Plasmodium falciparum HSP40 toxicity | 340,000 compounds, 0.68% hits | growth rescue, % at 12.5 µM | S. cerevisiae expressing PfHsp40, growth rescue, ATP luminescence; in the data active = growth rescue above about 28%, passing the limit was not always enough;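 note: yeast W303a lacking pdr1 and pdr3 grown in galactose medium; growth measured after three days at 30 °C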
An asterisk follows results filed as active; ? = inconclusive; · = not tested or not shown; + = active, no number.

SMILES | BJeLR viability | PrP 5UTR inh | PrPC TRFRET | FBA Mtb inh | GDH-TPI inh | PfHsp40 rescue
CC1=CC(c2ccccc2)n2nc(N3C(=O)C4CC=CCC4C3=O)nc2N1 (stereo unspecified) | 3 | -50 | -3 | 175* | 3 | -1
CC1CCC(NC(=O)c2cccc(S(=O)(=O)NCc3ccccc3)c2)CC1 (stereo unspecified) | 14 | -23 | 8 | -1 | -2 | -1
COc1ccc(S(=O)(=O)N2CCOC23CCN(S(=O)(=O)c2c(C)cc(C)cc2C)CC3)cc1 | 12 | -19 | 3 | 1 | -1 | 1
CCOc1cccc(Nc2cc3n(c(=O)n2)CCc2cc(OC)c(OC)cc2-3)c1 | 10 | -8 | -2 | 22 | 27 | 0
Cc1cc(Cl)ccc1OCCCC(=O)N/N=C/c1cccc([N+](=O)[O-])c1 | -3 | -12 | -2 | 1 | -4 | 1
Cc1ccc(/C=N/Nc2ncnc3nc[nH]c23)cc1 | 3 | -45 | -2 | -5 | 64* | 1
COc1cc(C(=O)Nc2ccc(Br)cc2C(=O)c2ccccc2)cc(OC)c1OC | -8 | -12 | 1 | 2 | 8 | 81*
O=C(/C=C/c1cccs1)Nc1ccncc1 | 5 | -24 | -14 | -2 | 36* | -2
CC(=O)Nc1nnc(-c2ccco2)o1 | 14 | -19 | -1 | 0 | -11 | 0
O=C(N/N=C\c1ccc(Sc2ccccn2)o1)c1cccc(F)c1 | -2 | -20 | -10 | -1 | 31* | 1
COc1cc(/C=N/NC(=O)c2sc3nc(C)cc(C)c3c2N)ccc1O | 2 | -14 | -16 | 10 | 17 | -2
C=CC[n+]1c(/C=C2\C=Cc3cc(C)ccc3N2CC)ccc2ccccc21 | 26 | -28 | -3 | -2 | 0 | 277*
Cc1ccc2cc(CN(Cc3cccs3)Cc3nnnn3CC3CCCO3)c(=O)[nH]c2c1 (stereo unspecified) | 1 | -23 | -1 | -2 | 15 | 0
COc1ccc(C(=O)NC(=S)Nc2ccc(CN3CCOCC3)cc2)cc1 | -6 | -2 | 13 | 3 | 5 | 1
Cc1ccc(CN[C@@H]2CC[C@@]34CCCN3C(=O)CCC[C@H]4C2)cc1 | · | · | -8 | · | · | ·
COc1ccc(S(=O)(=O)N2CCNC(=O)CC2)cc1 | 6 | -22 | -1 | 4 | 1 | -1
CCSc1nnc(NC(=O)c2ccc(C)o2)s1 | 7 | -38 | -8 | 0 | 32* | -1
COc1cccc2c(=O)c3c(cnn3C)n(C)c12 | 10 | -28 | -6 | + | 1 | 1
CCSc1nnc(NC(=O)c2nc(-c3ccccc3)n(-c3ccccc3)n2)s1 | -3 | -8 | 1 | -2 | 12 | 126*
CCC(=O)N1CCN(c2ccc(NC(=O)c3cc4ccccc4o3)cc2Cl)CC1 | 2 | -19 | 32* | -1 | 22 | 21
O=C(N/N=C/c1cc([N+](=O)[O-])cc([N+](=O)[O-])c1O)/C(=C\c1cccs1)NC(=O)c1ccccc1 | 1 | -22 | -15 | -6 | 37* | 0
CC(C)(C)C(=O)c1sc(Nc2ccccc2)nc1N | -10 | -179 | 0 | -3 | 40* | 3
COc1ccc(/C(O)=C2\C(=O)C(=O)N(Cc3ccco3)C2c2cc(OC)ccc2OC)cc1 (stereo unspecified) | -3 | 3 | 6 | 0 | 40* | 1
C[C@H]1CN([C@@H](C)CO)C(=O)CCCn2nncc2CO[C@@H]1CN(C)S(=O)(=O)c1ccc(Oc2ccccc2)nc1 | · | · | -1 | 0 | 2 | ·
COC(=O)C1=C(C)N(C)C(=NCc2ccc(C(F)(F)F)cc2)NC1c1ccccc1C(F)(F)F (stereo unspecified) | · | · | 3 | · | · | ·
SMILES | BJeLR viability | PrP 5UTR inh | PrPC TRFRET | FBA Mtb inh | GDH-TPI inh | PfHsp40 rescue
CCOP(=O)(OCC)c1nc(-c2cccc3ccccc23)oc1NCc1ccc(OC)cc1 | 1 | -18 | 10 | 169* | -3 | 2
Cc1ccc(S(=O)(=O)c2nc(-c3ccccc3F)oc2N2CC(C)OC(C)C2)cc1 (stereo unspecified) | 0 | -5 | -1 | 2 | 3 | -1
COC(=O)c1ccccc1NC(=S)NC(NC(=O)c1ccco1)C(Cl)(Cl)Cl (stereo unspecified) | 5 | -2 | · | 6 | 15 | -1
COc1cc2c3nnc(-c4ccc(F)cc4)c-3cn(Cc3ccc(C)cc3)c2cc1OC | 36 | 5 | -9 | 3 | 7 | 0
COc1ccccc1N1CCN(C(=O)c2cc3c(s2)-c2ccccc2OC3)CC1 | 10 | -23 | -3 | 8 | 13 | -1
O=C1NC2(CCCCC2)C(=O)N1CC(=O)N(Cc1ccccc1)c1ccccc1 | -4 | -9 | -1 | 0 | 3 | 0
Cc1ccc(C(=O)/C=C/c2ccc(F)cc2)o1 | -6 | -27 | -4 | -3 | 39* | -1
O=C(c1ccco1)N1N=C(c2cccs2)CC1c1cc([N+](=O)[O-])ccc1O (stereo unspecified) | -1 | -14 | -11 | -4 | 45* | 1
O=C1CCC(C(=O)O)N1 (stereo unspecified) | -3 | -12 | 8 | 3 | -1 | -1
CCN(CC)c1ccc(C(=O)N/N=C(\C)c2ccc(OC)c(OC)c2)cc1 | -6 | -20 | -2 | -2 | 32* | 0
O=C(c1cncnc1)N1CCC(n2nnc3ncccc32)CC1 | · | · | 4 | · | · | ·
O=C(Nc1nnc(C2=COCCO2)o1)c1cccc([N+](=O)[O-])c1 | 18 | -17 | -2 | -1 | 0 | 1
C[C@H]1C[C@H]2[C@@H]3CCC4=CC(=O)C=C[C@]4(C)[C@@]3(Cl)[C@@H](O)C[C@]2(C)[C@@]1(O)C(=O)CO | -4 | -5 | 3 | 0 | 0 | 36*
COc1ccc2sc(-c3ccc(N(C)C)cc3)c(C#CCCO)c2c1 | · | -25 | 3 | + | 19 | ?
CN1C[C@@H]2C[C@@H](c3cccn3-c3nccs3)N3CCC[C@@]23C1=O | -15 | -4 | -1 | 5 | 4 | -1
Cc1cc(N2CCN(C)CC2)nc2ccc(NC(=O)CCC(=O)N3CCN(c4ccc([N+](=O)[O-])cc4)CC3)cc12 | -1 | -18 | -21 | -5 | 8 | 0
Cc1cc(C)cc(N(CC(=O)Nc2ccc(-c3nc4ccc(C)cc4s3)cc2)S(C)(=O)=O)c1 | -3 | -74 | -1 | 24 | 18 | -1
Cc1ccc2[nH]c3ccccc3c(=O)c2c1 | -13 | · | -23 | 136* | -1 | 0
C(=C\c1ccccc1)/C=N/Nc1nc(N2CCOCC2)nc(N2CCOCC2)n1 | 3 | -19 | -2 | -2 | 47* | 0
COC(=O)[C@]12C[C@H](CC(=O)NCc3ccc(C)o3)C(=O)N(Cc3cccc4ccccc34)C1=C[C@H](C(C)C)O[C@@H]2C1CC1 | · | · | 10 | · | · | ·
CCc1ccc(NC(=S)N2CCCC(C(F)(F)F)C2)cc1 (stereo unspecified) | 12 | -11 | -2 | 6 | 5 | 0
COC(=O)c1c(-c2ccccc2)csc1NC(=O)c1c(-c2ccccc2)noc1C | 24 | 16 | 7 | 1 | 20 | 3
O=C(Oc1cc(Cl)ccc1Cl)c1ccc(N2CCOCC2)c([N+](=O)[O-])c1 | 1 | -6 | -2 | 0 | -8 | 1
O=S(=O)(NCCSCc1ccc(Cl)c(Cl)c1)c1ccc2c(c1)OCCO2 | -5 | -29 | -3 | 3 | 12 | 42*
CC(=O)c1cccc(CN2CCC(C(=O)Nc3cccc(-c4ccn[nH]4)c3)CC2)c1 | -11 | 2 | -1 | -3 | 12 | 1
Cc1ccc(S(=O)(=O)ON2C(=O)c3ccccc3C2=O)c(C)c1 | · | 6 | -3 | 40* | 8 | -1

High-throughput results: PubChem BioAssay, several laboratories
